Compounds without any hit were thinned out: in the full panel of roughly 79,000, 15% have a hit. Activity calls are given as the source filed them. Cut-off read from the data, not from the text of the source: active = growth inhibition above about 70%; inactive = the rest. Where a SMILES comes first, the peptide text is derived from it.
Key:
[1] = NCI Yeast Anticancer Drug Screen. Data for the rad50 strain (AID 155);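 note: 0% = growth of vehicle-only cultures of the same strain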; settings: S. cerevisiae rad50 strain growth inhibition; at 50.0 µM; active compounds read high
How it was run: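 Genetically altered yeast (DNA repair pathway); compound treatment; growth inhibition vs vehicle ctrl.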

[2] = NCI Yeast Anticancer Drug Screen. Data for the mec2-1 strain (AID 157); settings: S. cerevisiae mec2-1 strain, at 50.0 µM, active compounds read high
How it was run: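 Growth inhibition is read against vehicle-treated controls after compound exposure of the mec2-1 yeast strain, which is defective in DNA damage repair or cell cycle control.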

[3] = NCI Yeast Anticancer Drug Screen. Data for the sgs1 mgt1 strain (AID 161);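 note: 0% = growth of cultures given vehicle only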; settings: S. cerevisiae sgs1 mgt1 strain, at 50.0 µM, active compounds read high
How it was run: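 Compounds are added to genetically altered yeast, and growth is compared with cultures given vehicle alone to give percent inhibition.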

[4] = NCI Yeast Anticancer Drug Screen. Data for the cln2 rad14 strain (AID 165);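 note: 0% = growth equal to vehicle treated cultures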; settings: S. cerevisiae cln2 rad14 strain, at 50.0 µM, active compounds read high
How it was run: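 Growth inhibition, relative to vehicle-treated controls, is the read-out. The test organism is a yeast strain with defined genetic alterations, cln2 rad14.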

[5] = NCI Yeast Anticancer Drug Screen. Data for the bub3 strain (AID 167); settings: S. cerevisiae bub3 mutant strain, at 50.0 µM, active compounds read high
How it was run: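 Yeast carrying a defined mutation is treated with each compound, and growth is compared with that of vehicle-exposed cells to give inhibition.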

[6] = NCI Yeast Anticancer Drug Screen. Data for the mlh1 rad18 strain (AID 175); settings: S. cerevisiae mlh1 rad18 strain growth inhibition; at 50.0 µM; active compounds read high
How it was run: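 Cells of a genetically altered yeast strain, deficient in DNA damage repair, were treated with compound. Their growth was then compared with that of vehicle-treated cultures to give inhibition.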

Measured: growth inhibition

O=C(/C=C\c1ccc([N+](=O)[O-])cc1)c1ccccc1
inactive: [1] -1.6% | [2] -6.1% | [3] -2.4% | [4] -28.3% | [5] -3.6% | [6] -16.2%

CC(=O)OCC#Cc1ccccc1
inactive: [1] -10.9% | [2] -14.1% | [3] -0.2% | [4] -17.6% | [5] 19.4% | [6] -1.2%

Cc1cccc(Cl)c1OCC(=O)Nc1ccccc1
inactive: [1] 20.9% | [2] 10.1% | [3] 20.8% | [4] 0.8% | [5] 58.6% | [6] -3.65%

CCC(=O)CC(C)=O.CCC(=O)CC(C)=O.[Cu]
inactive: [1] -10.3% | [2] 19.4% | [3] 5.5% | [4] -31% | [5] -2.2% | [6] 14.2%

O=c1oc(-c2ccc(Cl)cc2Cl)nc2cc(Cl)ccc12
inactive: [1] 22.9% | [2] -10.4% | [3] 43.2% | [4] 22.2% | [5] 19.6% | [6] 25.4%

CC(C)c1ccc([N+](=O)[O-])cc1
inactive: [1] 31.5% | [2] 11.1% | [3] 11.2% | [4] 26.6% | [5] 5.95% | [6] 16.9%

Cc1cccc(Cl)c1NC(=O)c1cccc([N+](=O)[O-])c1
inactive: [1] 0.15% | [2] 40.6% | [3] 22.9% | [4] -7.95% | [5] 32.4% | [6] 46.4%

COc1ccc2nc(N/N=C/C(C)=N/Nc3cc(C)c4cc(OC)ccc4n3)cc(C)c2c1
inactive: [1] -3% | [2] 4.8% | [3] -2% | [4] 3.4% | [5] 0.15% | [6] -23.2%

COc1ccccc1-c1ccc([N+](=O)[O-])cc1[N+](=O)[O-]
inactive: [1] 18.9% | [2] -5.7% | [3] -1.9% | [4] 8.65% | [5] 22.2% | [6] 14.8%

O=c1c2c(nc3n1CCC3)sc1c(O)c(Br)ccc12
inactive: [1] -44.7% | [2] -26.6% | [3] -46.7% | [4] -25.1% | [5] -40% | [6] -52.1%

Clc1ccc(C(=C(c2ccc(Cl)cc2)c2ccc(Cl)cc2)c2ccc(Cl)cc2)cc1
inactive: [1] -3.85% | [2] 5.4% | [3] 3.5% | [4] -3.35% | [5] 10.4% | [6] -1.45%

CCC(Cc1ccccc1)C1=NC(C)(C)CC(C)O1 (centres undefined)
inactive: [1] 1.2% | [2] 3.95% | [3] -5.25% | [4] -20.6% | [5] -1.4% | [6] 25.4%

CC(C)CC(NC(=O)C(CCC(=O)O)NC(=O)CNC(=O)CNC(=O)C(CO)NC(=O)C(CC(C)C)NC(=O)C(NC(=O)C(CO)NC(=O)C(C)NC(=O)C(CCCNC(=N)N)NC(=O)C(C)NC(=O)CN)C(C)C)C(=O)NC(CC(=O)O)C(=O)NC(CCCNC(=N)N)C(=O)NC(Cc1c[nH]c2ccccc12)C(=O)NC(Cc1ccc(O)cc1)C(N)=O (centres undefined) (H-GARASVLSGGELDRWY-NH2; configuration not given here)
inactive: [1] 21.4% | [2] -7.15% | [3] 3.25% | [4] 8.4% | [5] -5.85% | [6] 11.7%

O=C(/C=C/c1ccco1)N1CCN(Cc2ccccc2)CC1
inactive: [1] 3.7% | [2] 8.15% | [3] 23% | [4] 32.2% | [5] 53% | [6] 14.4%

Cc1ccccc1NC(=O)Nc1ccccc1C
inactive: [1] -3.8% | [2] -15.3% | [3] 3.45% | [4] -23% | [5] -20.2% | [6] -11.9%

Cc1ccc(NC(=O)CCC(=O)C2Cc3ccccc3C2=O)cc1C (centres undefined)
inactive: [1] -16% | [2] -7.55% | [3] -5.05% | [4] 21.3% | [5] 1.65% | [6] 3.85%

FC(F)(F)C1(C(F)(F)F)OI2(Br)(OC(C(F)(F)F)(C(F)(F)F)c3ccccc32)c2ccccc21
inactive: [1] -6.05% | [2] -0.25% | [3] -11.2% | [4] 21.2% | [5] -5.3% | [6] 27.1%

CNC(=O)NC1CCC(C)CC1 (centres undefined)
inactive: [1] 2% | [2] 2.6% | [3] 1.5% | [4] -14.3% | [5] -6.25% | [6] 7.85%

N#Cc1ccccc1NC(=O)C(=O)C(C(=O)c1ccncc1)C1OC(=O)c2ccccc21 (centres undefined)
inactive: [1] -2.55% | [2] -17.1% | [3] -31.3% | [4] 10.1% | [5] -0.65% | [6] 5.3%

CC(C)n1c(=O)nc(-c2ccccc2)c2cc3c(cc21)OCO3
inactive: [1] 27.3% | [2] 18.8% | [3] 51.4% | [4] 7% | [5] 47.9% | [6] 8.65%

COc1cc(Nc2cc(Cl)cc(Cl)c2)nc(N)n1
inactive: [3] 6.5% | [4] 7.9% | [5] 9.35%
active: [1] 76.4% | [2] 81% | [6] 89.6%

Cc1cc(NN)c2cc3c(cc2n1)OCO3
inactive: [1] 12.4% | [2] -2.6% | [3] 5.05% | [4] -46% | [5] -5.7% | [6] 24.1%

S=C(Nc1ccccc1)N1CC2C3CCC(O3)C2C1 (centres undefined)
inactive: [1] 16.6% | [2] 12.6% | [3] 10.2% | [4] 3.15% | [5] 22.5% | [6] 22.6%

O=C(NC(Nc1ccc(F)c(Cl)c1)(C(F)(F)F)C(F)(F)F)OCc1ccccc1
inactive: [1] -1.35% | [2] -1.05% | [3] -23.1% | [4] 3.1% | [5] -5.5% | [6] 24.3%

N#CC1(Nc2ccc(Cl)cc2)CCCC1
inactive: [1] 5.6% | [2] 2.4% | [3] -6.5% | [4] -15.6% | [5] 13.8% | [6] 3.1%

COc1cc(Nc2nc3ccccc3nc2-c2cccs2)cc(OC)c1OC
inactive: [1] 4.8% | [2] 14% | [3] 29.6% | [4] 29.8% | [5] 26.1% | [6] 6%

C/C(CCc1ccccc1)=N/Nc1ccc([N+](=O)[O-])cc1[N+](=O)[O-]
inactive: [1] 0.65% | [2] -4.75% | [3] 10.2% | [4] 0.05% | [5] 13.4% | [6] -4.55%

NC1=NS(=O)(=O)c2ccccc21
inactive: [1] 14.8% | [2] -11.7% | [3] 3.1% | [4] -48.7% | [5] -1.35% | [6] -1.55%

c1ccc(-c2nnc(SCc3nc4ccccc4[nH]3)o2)cc1
inactive: [1] 5.65% | [2] 9.75% | [3] 29.8% | [4] 36.3% | [5] 20.4% | [6] 52%

CC(=O)CC(=O)Nc1cccc(NC(=O)CC(C)=O)c1
inactive: [1] -16.4% | [2] 8.45% | [3] -10.6% | [4] 3.85% | [5] -5.8% | [6] -20.6%

CN(C)Cc1[nH]c2ccccc2c1Sc1ccccc1
inactive: [1] 0.85% | [2] 2.4% | [3] 24.6% | [4] 6.2% | [5] -27.9% | [6] 30.8%

c1cc2cc(C3=NCCN3)[nH]c2cc1C1=NCCN1
inactive: [1] 12.8% | [2] 35.4% | [3] 29.1% | [4] 43.5% | [5] 18.6% | [6] 26.2%

CCCCCCC1CCC(O)CC1 (centres undefined)
inactive: [1] 22.6% | [2] 2.95% | [3] -8.05% | [4] -0.15% | [5] 12.3% | [6] 41.1%

COc1cc(CNC(=O)CCCCCCCCCCSSCCCCCCCCCCC(=O)NCc2ccc(O)c(OC)c2)ccc1O
inactive: [1] -20.4% | [2] -32.8% | [3] -22.9% | [4] 5.9% | [5] -13.3% | [6] -24.8%

O=[N+]([O-])c1ccc(CN2CCC(C(=S)Nc3ccccc3)=C2c2ccccc2)cc1
inactive: [1] 9.6% | [2] 0.3% | [3] 8.8% | [4] 9.05% | [5] -1.2% | [6] 12.4%

CCOP(=O)(OCC)c1nc(Cl)nc(Cl)c1SC(F)(F)F
inactive: [1] 33.3% | [2] 11.3% | [3] 14.5% | [4] 13.2% | [5] -4.4% | [6] 25.2%

Nc1c(OS(=O)(=O)c2ccccc2)cccc1OS(=O)(=O)c1ccccc1
inactive: [1] 20.8% | [2] -2.45% | [3] 18.8% | [4] 20.7% | [5] 39.7% | [6] 37.1%

CN(C(=O)CCC1OCCO1)c1cc([N+](=O)[O-])ccc1OCc1ccccc1
inactive: [1] 22.1% | [2] -1.05% | [3] 1.5% | [4] 9.8% | [5] 2% | [6] 15.2%

CC(C)(C)c1cc(-c2cc(C(C)(C)C)[nH]n2)n[nH]1
inactive: [1] 12.8% | [2] 4% | [3] 12.7% | [4] 9.05% | [5] 14.2% | [6] 10.3%
